# Data taken from PubChem BioAssay (NCI).
# This is part of a sample that, as a whole, favours compounds with a hit. Of some 83,000 tested, about 20% had one in any assay.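 Negative percent growth values reflect cell death: -40 means 40% of the cells present at the start died, and -100 means all died.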 Values without a mark were called inactive. Activity calls are given as the source filed them. How the source made its calls: active means growth percent below 10; inactive means the rest.
# Columns and labels:
# Experiment in all cases: NCI-60 one-dose screen, 48 h (100 = growth as untreated, 0 = no growth, -100 = all killed)
# Conditions in all cases: 10 µM unless noted
# NCI-H23 lung = test system: NCI-H23 lung
# NCI-H226 lung = test system: NCI-H226 lung
# NCI-H322M lung = test system: NCI-H322M lung
# HOP-62 NSCLC = test system: HOP-62 NSCLC
# NCI-H460 lung = test system: NCI-H460 lung
# HOP-92 NSCLC = test system: HOP-92 NSCLC
# NCI-H522 lung = test system: NCI-H522 lung
# A549/ATCC NSCLC = test system: A549/ATCC NSCLC
# 786-0 renal = test system: 786-0 renal
# COLO 205 colon = test system: COLO 205 colon
SMILES,growth (NCI-H23 lung),growth (NCI-H226 lung),growth (NCI-H322M lung),growth (HOP-62 NSCLC),growth (NCI-H460 lung),growth (HOP-92 NSCLC),growth (NCI-H522 lung),growth (A549/ATCC NSCLC),growth (786-0 renal),growth (COLO 205 colon)
ClC1=C(Cl)C(Cl)=C(Cl)C1=Cc1ccccc1,-58.6% (active),-73% (active),-13.2% (active),-32.7% (active),-52.6% (active),-49.1% (active),-51.1% (active),-0.255% (active),-90.3% (active),-55.6% (active)
CCCCCN(CCCCC)CCCCCCCCN1CCCc2ccccc21,76%,97.6%,89.9%,109%,96%,88%,34.6%,95.8%,96.6%,88.5%
CC(C)(C)c1cc(C(=O)Nc2cc3ccccc3cc2C(=O)NCCN)cc(C(C)(C)C)c1,-52.4% (active),-51.9% (active),-78.3% (active),-80.8% (active),-70.4% (active),-70.3% (active),-47.3% (active),-60.7% (active),-92% (active),-80.9% (active)
O=S(=O)(/N=c1/n(-c2ccccc2)nc2n1CCN2C1=NCCN1)c1ccc(-c2ccccc2)cc1,101%,101%,104%,99.1%,94.8%,82.3%,106%,90.1%,89%,109%
CC[C@@H]1NC(=O)[C@@H]2CCCCN2C(=O)[C@@H]2CCCN2C(=O)[C@@H](NC(=O)[C@H](Cc2cc(F)cc(F)c2)NC(=O)Nc2ccc(C3CC3)cc2F)[C@H](C)OC(=O)[C@@H]2C[C@@H](C)CN2C1=O,25.7%,15.5%,41.1%,26.7%,13.5%,-3.81% (active),19.9%,19.9%,16.4%,-40.4% (active)
C#C[C@]1(O)CC[C@H]2[C@@H]3CC=C4c5nc(Nc6ncccn6)sc5CC[C@]4(C)[C@H]3CC[C@@]21C,77.8%,68.8%,74.3%,38.3%,31.2%,52.2%,81%,43.4%,-45.2% (active),92.4%
CCOC(=O)/C(C#N)=C(\C)CCc1ccccc1,91.8%,102%,102%,84.8%,105%,81.5%,86.1%,90.3%,90.1%,132%
C#CCC(C(=O)OCC)C(=O)OCC,100%,98.5%,100%,102%,109%,108%,99.1%,100%,107%,105%
CC(C)C1=NOC(=O)C1=Cc1cn(-c2ccccc2)nc1-c1cccc([N+](=O)[O-])c1,91.9%,102%,98.1%,99.1%,87.9%,88.8%,74.7%,97%,76.7%,109%
Clc1ccc2nc(-c3ccc(-c4ccc(/C=N/NC5=NCCN5)cc4)s3)cn2c1,106%,94.9%,98.3%,98.6%,100%,76.5%,106%,99.9%,95.5%,107%
CC1(C)CC[C@]2(C(=O)O)CC[C@]3(C)[C@H](CC[C@@H]4[C@@]5(C)CCC(=O)C(C)(C)[C@@H]5CC[C@]43C)[C@H]2[C@H]1OC(=O)C(F)(F)F,-62.4% [100 µM] (active),-51.2% [100 µM] (active),-65.6% [100 µM] (active),-79.6% [100 µM] (active),-66.1% [100 µM] (active),-79.6% [100 µM] (active),-71.2% [100 µM] (active),-52.7% [100 µM] (active),-72.7% [100 µM] (active),-72% [100 µM] (active)
Cc1ccc(-n2nc3n(/c2=N\C(=O)NS(=O)(=O)c2ccc(C)cc2)CCN3C2=NCCN2)cc1,106%,95.3%,105%,93.4%,106%,104%,88.6%,95.4%,99.4%,115%
COc1ccc(C(=O)c2nccc3cc(OC)c(OC)cc23)cc1OC,51.9%,97%,120%,95.3%,103%,78.5%,33.4%,98.3%,109%,126%
CSc1nc(=S)c2nc(SC)n(-c3ccccc3)c2[nH]1,103%,90.8%,96.8%,85.5%,95.5%,77.6%,70.1%,97.8%,101%,101%
O=C(N=c1n(-c2ccccc2)nc2n1CCN2C1=NCCN1)c1ccc(Cl)cc1,86.9%,93.3%,91.2%,91.6%,77.3%,61%,95.9%,83.4%,104%,62.2%
Clc1ccc(N2CCN(CCCN3CCN(c4cccc(Cl)c4)CC3)CC2)cc1,50.8%,90.5%,78.3%,67.7%,49.5%,42.7%,59.5%,58.3%,62.4%,42.3%
COc1ccc(C2CC(c3ccc4ccccc4c3)=NN2c2nc(O)c(C3=c4cc(OC)ccc4=NC3=O)s2)cc1 (stereo not given),-29.8% (active),-70.6% (active),-17% (active),-60.7% (active),-39.8% (active),-67.7% (active),-74.1% (active),-72.4% (active),-73.3% (active),-73.3% (active)
O=C1C(Cl)=C(Nc2ccc3cn[nH]c3c2)C(=O)c2ccccc21,-70.1% (active),-4.83% (active),-27.4% (active),-6.04% (active),4.67% (active),-80.4% (active),-84.7% (active),39.7%,-99.4% (active),-85.5% (active)
COc1ncc(-c2ccc3nccc(C#CCCCCC(=O)O)c3c2)cc1NS(=O)(=O)c1ccc(F)cc1F,44%,46.4%,18.3%,29.9%,12.3%,-21.7% (active),43.4%,14.8%,3.82% (active),28.6%
Cc1cccc(C[C@H](NC(=O)Nc2ccc(Cl)cc2F)C(=O)N[C@@H]2C(=O)N3C[C@H](OC(=O)CCN(C)C)C[C@H]3C(=O)N3CCCC[C@H]3C(=O)N[C@@H](C)C(=O)N3C[C@H](C)C[C@H]3C(=O)O[C@H]2C)c1,34.4%,28%,59.2%,35%,13.6%,19.1%,24.6%,25.4%,22.5%,9.51% (active)
COc1ccc2nc3c(cc2c1)C(=O)CC(c1ccccc1)C3 (stereo not given),47.5%,26.5%,37.8%,39.2%,8.79% (active),61.6%,15.4%,34.8%,52.8%,1.93% (active)
Nc1nc(N)c2c(n1)NC(c1ccc(F)cc1)C1CCc3ccccc3C1=N2 (stereo not given),51.1%,53.1%,67.3%,74.1%,26.2%,74.1%,101%,58.6%,60.9%,48.4%
O=C1NC(=O)C(Cc2ccccc2)(Cc2ccccc2)N1,101%,90.4%,106%,84.9%,104%,87.5%,97.5%,102%,90.9%,107%
CC(C)=CC/C=C(/C)[C@H]1CC[C@]2(C)[C@@H]1CC[C@@H]1[C@@]3(C)CCC(=O)NC(C)(C)[C@@H]3CC[C@]12C,13.6% [100 µM],-1.12% [100 µM] (active),36.1% [100 µM],14.3% [100 µM],-16.7% [100 µM] (active),-6.9% [100 µM] (active),-58% [100 µM] (active),15.3% [100 µM],-33% [100 µM] (active),-0.368% [100 µM] (active)
C=CC1=C(C)C2=NC1=CC1=NC(=CC3=C(C)C4=C(O)C(C(=O)O)C(=C5NC(=C2)C(C)C5CCC(=O)O)C4=N3)C(CC)=C1C (stereo not given),107%,97.5%,112%,121%,107%,108%,116%,94.6%,113%,114%
